# ST2 IL33 inh – inhibitors of human ST2 (IL1RL1) binding to IL-33, primary screen, biochemical, AlphaLISA | Interleukin-1 receptor-like 1 (Homo sapiens), Q01638 | AlphaLISA ST2-Fc/biotin-IL-33 interaction, 1 h | inhibition, % for hits at 17 µM | actives 2.3% (n = 78,000); in the data active means inhibition above about 30%
# Target sequence (Q01638 whole entry, looked up): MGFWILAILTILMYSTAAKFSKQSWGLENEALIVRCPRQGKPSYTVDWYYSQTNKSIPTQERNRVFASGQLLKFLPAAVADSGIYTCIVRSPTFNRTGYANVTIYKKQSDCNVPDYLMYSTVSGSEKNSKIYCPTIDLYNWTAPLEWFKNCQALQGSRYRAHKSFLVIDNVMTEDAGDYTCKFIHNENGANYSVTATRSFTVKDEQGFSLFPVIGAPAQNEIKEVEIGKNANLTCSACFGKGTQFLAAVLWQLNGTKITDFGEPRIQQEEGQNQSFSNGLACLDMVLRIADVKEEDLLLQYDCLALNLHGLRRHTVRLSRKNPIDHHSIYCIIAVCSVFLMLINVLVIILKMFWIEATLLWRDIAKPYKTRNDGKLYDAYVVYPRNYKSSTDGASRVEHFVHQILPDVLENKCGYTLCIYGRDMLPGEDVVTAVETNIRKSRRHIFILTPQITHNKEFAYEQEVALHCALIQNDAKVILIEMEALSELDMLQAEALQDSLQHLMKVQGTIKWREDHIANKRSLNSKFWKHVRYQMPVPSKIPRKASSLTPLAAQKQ
# The depositor's hits bear a star; i = inactive; ! = not active in a repeat. The full list was thinned out, with hits kept by preference.
SMILES,ST2 IL33 inh
Oc1oc(-c2ccc(Cl)cc2)nc1C=Nc1ccccn1,33.0%*
CCOc1ccc(N(CC(=O)Nc2ccc(Br)c(C)c2)S(C)(=O)=O)cc1,i
COc1ccc2c(C)c(Cc3ccccc3)c(=O)oc2c1,i
O=C(Nc1cccc(-c2nc3ncccc3o2)c1)c1ccc(OCc2ccccc2)cc1,33.0%*
CCOC(=O)CCSc1nc(C)c2cc(C)ccc2n1,i
CC1=C(C(=O)OC2CCCCC2)C(c2ccccc2)n2nnnc2N1 (configuration not stated),i
CCOC(=O)Oc1ccc2c(c1)oc(=O)c1ccccc12,i
CN(CCNC(=O)C1CCCN1c1nnc(N2CCCC2=O)s1)C1CCCCC1 (configuration not stated),i
COc1ccc(CC(=O)N2CCC3(CC2)CC3C(=O)NCCCc2ccccc2)cc1OC (configuration not stated),i
CC1CCN(C(=O)CN(c2ccc(Cl)c(C(F)(F)F)c2)S(=O)(=O)c2ccccc2)CC1,i
CC1=C(C(N)=O)C(c2ccccc2)n2nc(SCc3ccccc3)nc2N1 (configuration not stated),i
CCOC(=O)c1ccc(N2C(=O)c3ccccc3NC2c2ccc3c(c2)OCO3)cc1 (configuration not stated),i
CC(C)(C)C1CCC2(CC1)SCC(=O)N2c1ccc(Cl)cc1 (configuration not stated),36.0%*
CC(=O)N1c2ccc(N=Cc3cc(Br)cc(Br)c3O)cc2CC1C (configuration not stated),i
Nc1nnc(-c2ccccc2)o1,i
c1ccc(CCn2ccnc2-c2cc3ccccc3o2)nc1,i
O=C(NCc1ccccc1-n1cncn1)c1cn(CC2CCCO2)nn1 (configuration not stated),i
CCOC(=O)C1CCCN(C(=O)c2cn(CC)c(=O)c3cc(OC)c(OC)cc23)C1 (configuration not stated),i
O=[N+]([O-])c1ccc(Nc2nc(N3CCOCC3)nc(N3CCOCC3)n2)cc1,i
CS(=O)(=O)c1ccc(CN2C[C@H](O)C[C@H]2c2nc(-c3ccc(OC(F)(F)F)cc3)no2)cc1,32.0%*
Cc1ccc(-c2csc(/C(C#N)=C/c3cccs3)n2)cc1,64.0%*
O=C(C1CC1)N1CCc2cc(Br)cc(S(=O)(=O)NCc3ccc4c(c3)OCO4)c21,32.0%*
CC1(C)CC(NC(=O)c2cn(CCCc3ccccc3)nn2)CCO1 (configuration not stated),i
COc1ccc(-c2ccc[nH]2)cc1,42.0%*
O=C1OC(c2ccc(Br)cc2)=N/C1=C\C=C\c1ccccc1,i
SMILES,ST2 IL33 inh
Cn1c(C(Cc2ccccc2)NC(=O)C(C)(C)C)nc2ccccc21 (configuration not stated),i
O=C(NCCc1ccccc1F)c1ccc2ccccc2n1,i
COC(=O)C1=C(NC(=O)c2ccc(OC)cc2OC)CCS1,32.0%*
Cc1ccccc1NC1=CC(=O)CC(c2ccccc2)C1 (configuration not stated),i
CC(=O)Nc1ccc(-c2nc3ccc(NC(C)=O)cc3[nH]2)cc1,i
O=C(c1ccc2[nH]ccc2c1)N1CCCC(Cn2cc(C3CCCC3)nn2)C1 (configuration not stated),i
O=C(O)COc1ccc2occ(C(=O)c3cccs3)c2c1,i
Cc1ccc(NS(=O)(=O)c2cccc3c(S(=O)(=O)Nc4ccc(C)cc4)cccc23)cc1,i
CN(CC1COCCO1)c1nc(-c2cccnc2)nc2c1cnn2C (configuration not stated),34.0%*
O=C(O)c1ccc(CN2Cc3[nH]cnc3C[C@H]2c2nc(-c3cccc([N+](=O)[O-])c3)no2)cc1,i
COc1ccc(Cn2c(CNS(C)(=O)=O)nc3cccnc32)cc1,i
NC(=O)C1CCN([C@H]2[C@@H]3OC[C@@H](O3)[C@@H](NCc3cnc4ccccc4c3)[C@@H]2O)CC1,i
COC(=O)C1CCCCN1Cc1ccc2c(c1)CN(C(=O)c1ccc3[nH]ccc3c1)CCO2 (configuration not stated),i
CCCN(CCC)S(=O)(=O)c1cccc2cccnc12,i
O=C(O)Cc1c[nH]c2ccc(O)cc12,41.0%*!
O=S(=O)(Nc1ccccc1Cl)c1ccccc1Cl,i
CCOc1cccc(C(=O)Nc2ccc(C)cc2[N+](=O)[O-])c1,i
Cc1ccc(S(=O)(=O)CCc2nnc(NC(=O)c3ccc(F)cc3)s2)cc1,i
O=C(NCc1cccs1)[C@H](CSCc1ccccc1)N1Cc2ccccc2C1=O,i
CC1CCc2c(sc(NC(=O)c3cc(-c4ccco4)on3)c2C(N)=O)C1 (configuration not stated),i
CCn1cc(C(=O)NC2CCCC2)c(=O)c2cc(S(=O)(=O)N(C)C3CCCCC3)ccc21,i
C=CCOc1cc(Br)c(/C=C2/NC(=O)NC2=O)cc1OC,i
COCCNC(=O)C1CCC(=O)N1Cc1ccc(F)cc1 (configuration not stated),i
CN(Cc1ccccc1)Cc1cn([C@H]2CO[C@H]3[C@@H]2OC[C@@H]3NC(=S)Nc2cccc(C#N)c2)nn1,i
CC(C)c1ccc(C(=O)Nc2cccc(-c3nc4ncccc4o3)c2)cc1,i
SMILES,ST2 IL33 inh
Cc1ccc(NC(=O)c2cnccn2)c(Br)c1,39.0%*
COc1ccc(N2CCN(C(=O)c3cn(C)c(=O)c4cc(OC)c(OC)cc34)CC2)cc1,46.0%*
CCc1cccc(C)c1NC(=O)c1ccc(C)c(Cl)c1,i
O=C(CN1C(=O)C2CCCCN2c2ccc(S(=O)(=O)N3CCCCC3)cc21)N1CCCCC1 (configuration not stated),i
Fc1ccc(NC2CCCN(Cc3cccc4ncccc34)C2)cc1 (configuration not stated),i
CC(C)(C)c1ccc(Cn2cnc3scc(-c4ccccc4)c3c2=O)cc1,i
Cn1c(NCc2cc(Br)ccc2O)nc2ccccc21,i
OC(Cc1ccccc1)c1ccccc1 (configuration not stated),i
COc1ccc(S(=O)(=O)NCC(C)C)cc1OC,i
Cc1cc(NC(=O)CNS(=O)(=O)c2ccc(Br)s2)ccc1Br,i
COc1ccc(-n2nc3ccc(NC(=O)c4ccc(OC)c(Cl)c4)cc3n2)cc1,33.0%*
COc1ccc(-n2nc(C(=O)O)c3ccccc3c2=O)c(OC)c1,i
CN1C[C@@H](NC(=O)Nc2cccc(F)c2)C[C@H]1c1nc(-c2ccc(OC(F)(F)F)cc2)no1,i
COc1cc(C2Oc3ccccc3C=C2[N+](=O)[O-])ccc1OCc1ccccc1 (configuration not stated),46.0%*
CCOC(=O)c1c(NC(=O)COc2ccccc2Br)sc(C(C)=O)c1C,i
CCOc1ccc(C2Oc3c(cc(Br)cc3OC)C=C2[N+](=O)[O-])cc1OCC (configuration not stated),43.0%*
O=C(Nc1nc2ccccc2s1)c1cccc2ccccc12,i
Cc1cc(C)n(CCNC(=O)CCc2c[nH]c3ccccc23)c(=O)n1,i
CCCOc1ccc(-c2nc3s/c(=C\c4ccc(OC)cc4)c(=O)n3n2)cc1,i
COc1ccc2cc3cc(C(=O)N4CCN(C)CC4)sc3nc2c1,i
COc1ccc(NC(=O)c2ccc(Cl)cc2)c(OC)c1,i
O=C(Nc1cccc(-c2nc3ccccc3[nH]2)c1)c1ccccc1,i
CC(Cn1ccnc1C1CCN(C(C)C)CC1)Oc1cccnc1 (configuration not stated),i
CC(C)c1ccc(C2C(C#N)=C(N)OC3=C2C(=O)CC(C)(C)C3)cc1 (configuration not stated),i
CC(=O)Nc1ccc(CN2CCCN(c3ccncc3C)CC2)cc1,i
CC1(C)Cc2ccccc2-c2nnc(-c3ccccc3)n21,i
C=CCNC(=O)c1cc2c(=O)n3cccc(C)c3nc2n(CCCn2ccnc2)c1=N,31.0%*
Cc1cccn2c(=O)c3cc(C(=O)NCc4ccc(F)cc4)n(C)c3nc12,i

# Screening data from PubChem.
